Assay results published in PubChem BioAssay AID504452 (The Scripps Research Institute Molecular Screening Center, 2011).
The source made the active and inactive calls. Rule as the data show it: active = activation above about 85%; inactive = the rest.

Molecular target: Peroxisome proliferator-activated receptor gamma (Homo sapiens) (UniProt P37231)
Test: PPARg partial agonist activation, primary screen, cell-based, luciferase reporter, luminescence (AID 504452);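 also: Cos-1 cells carrying PPARgamma and a response element luciferase reporter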
Settings: at 5 µM, stronger effect = higher value; activation (% of full agonist control): measured here: relative to full agonist control

Peroxisome proliferator-activated receptor gamma (Homo sapiens), sequence (P37231 whole entry, looked up): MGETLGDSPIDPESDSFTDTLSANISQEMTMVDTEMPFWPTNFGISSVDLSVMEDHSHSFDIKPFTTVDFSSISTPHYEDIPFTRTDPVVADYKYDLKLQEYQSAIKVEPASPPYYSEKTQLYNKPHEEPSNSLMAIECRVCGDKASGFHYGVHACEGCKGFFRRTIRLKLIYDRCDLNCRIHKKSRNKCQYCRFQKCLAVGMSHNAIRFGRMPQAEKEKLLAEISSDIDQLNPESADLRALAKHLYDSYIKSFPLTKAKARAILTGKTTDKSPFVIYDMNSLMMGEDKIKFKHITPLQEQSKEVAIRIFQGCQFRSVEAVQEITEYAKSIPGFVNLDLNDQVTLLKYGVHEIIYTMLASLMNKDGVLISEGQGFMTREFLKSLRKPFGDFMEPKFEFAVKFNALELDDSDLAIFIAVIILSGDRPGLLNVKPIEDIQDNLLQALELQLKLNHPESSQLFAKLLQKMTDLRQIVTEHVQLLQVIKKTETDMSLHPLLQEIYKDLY

SMILES	activation (% of full agonist control) [%]	activation (% of partial agonist control)
O=C(COc1ccc([N+](=O)[O-])cc1)Nc1cccc(C(=O)Nc2ccccc2C(=O)O)c1	27.7	61.3% (inactive)
Cc1ccc(CN2C(=O)N/C(=C\c3cccn3-c3cccc(C(=O)O)c3)C2=O)cc1	36.9	81.8% (inactive)
O=c1c2cn(Cc3ccc(F)cc3)c3ccc(F)cc3c-2nn1Cc1ccc(F)cc1	48.9	108% (active)
COc1cc(C2/C(=C(/O)c3ccccc3)C(=O)C(=O)N2c2ccccn2)ccc1O (stereo unspecified)	26	57.6% (inactive)
COc1cccc(NC(=O)c2ccc3c(c2)N(CC(=O)N2CCOCC2)C(=O)C(C)(C)O3)c1	32.5	71.9% (inactive)
COc1ccccc1-n1cc(C(=O)c2cc(Cl)ccc2O)cc(C#N)c1=O	44.9	99.4% (active)
Cc1[nH][nH]c(=O)c1C(c1c(C)[nH][nH]c1=O)c1cn(Cc2cccc3ccccc23)c2ccccc12	37.6	83.3% (inactive)
CCOC(=O)/C=c1\s/c(=C\c2ccc3cc(OC)ccc3c2)c(=O)n1CC(=O)NCC1CCCO1 (stereo unspecified)	28.6	63.3% (inactive)
COc1ccccc1N1C(=O)C2C(c3ccc(F)cc3)NN(C(=O)c3ccc(C)cc3)C2C1=O (stereo unspecified)	30.1	66.5% (inactive)
O=C(NC(Cc1ccccc1)C(=O)O)/C(=C/c1cccc([N+](=O)[O-])c1)NC(=O)c1ccco1 (stereo unspecified)	41.5	91.8% (active)
Cc1c(CNCCC2=CCCCC2)c(C(=O)O)c(C)n1Cc1ccccc1	10	22.2% (inactive)
O=C(CN1C(=O)/C(=C/c2ccccc2F)Sc2ccccc21)NCC1CCCO1 (stereo unspecified)	35	77.5% (inactive)
O=C(N[C@@H]1CCC(=O)N(CC[C@H](Oc2ccccc2)c2ccccc2)CC1)OCc1ccccc1	28.1	62.1% (inactive)
COc1ccccc1N1C(=O)C2C(c3ccccc3F)NN(C(=O)c3ccc(C)cc3)C2C1=O (stereo unspecified)	26.8	59.4% (inactive)
O=C(O)CC(NC(=O)C(c1ccccc1)c1ccccc1)c1ccc(F)cc1 (stereo unspecified)	27.7	61.3% (inactive)
Cn1nc(-c2ccccc2)c(CO)c1Oc1cccc(C(F)(F)F)c1	30.3	67% (inactive)
O=[N+]([O-])c1cc(S(=O)(=O)Nc2cccc(C(F)(F)F)c2)ccc1-n1nnc2ccccc21	34.2	75.8% (inactive)

SMILES	activation (% of full agonist control) [%]	activation (% of partial agonist control)
O=C1C(=O)N(CCCn2ccnc2)C(c2ccc(Cl)cc2)/C1=C(\O)c1ccc2c(c1)OCCO2 (stereo unspecified)	41.5	91.9% (active)
COc1cc2c(C(=O)N3CCN(c4ccccc4F)CC3)cn(C)c(=O)c2cc1OC	24.1	53.4% (inactive)
O=C(COc1coc(CN2CCc3ccccc3C2)cc1=O)Nc1cccc(Cl)c1	29.2	64.6% (inactive)
COc1ccc2c(c1)c(CCN1C(=O)c3ccccc3C1=O)cn2C(=O)c1ccco1	27.3	60.4% (inactive)
Cc1cccc(NC(=O)CN2C(=O)N/C(=C/c3ccc(-c4cccc(C(=O)O)c4C)o3)C2=O)c1	34.1	75.5% (inactive)
COC(=O)c1ccc(NC(=O)C(=O)c2cn(CC(=O)N3CCOCC3)c3ccccc23)cc1	32.1	71.1% (inactive)
O=C(C1CC(=O)N(c2ccc3c(c2)OCCO3)C1)N1CCN(c2ccccc2O)CC1 (stereo unspecified)	31.6	69.9% (inactive)
COc1ccc(CN2CCN(Cc3ccc(C)cc3)C(CCO)C2)cc1OC (stereo unspecified)	33.7	74.6% (inactive)
O=C(c1cc2n(n1)C(C(F)(F)F)CC(c1ccco1)N2)N1CCc2ccccc2C1 (stereo unspecified)	37.2	82.3% (inactive)
COc1ccc(O)c(C(=O)c2cc(C#N)c(=O)n(CC3CCCO3)c2)c1 (stereo unspecified)	38.1	84.3% (inactive)
Cc1c(-n2cc(C(=O)c3cc(F)ccc3O)cc(C#N)c2=O)c(=O)n(-c2ccccc2)n1C	43.7	96.7% (active)
COc1ccc(-c2ccc(CCC(=O)O)n2CC(=O)Nc2ccccc2C)cc1	35.1	77.7% (inactive)
COC(=O)C1=CN(Cc2ccccc2)C=C(C(=O)OC)C1c1ccc(OC)c(OC)c1	25.9	57.3% (inactive)
Cc1ccc2nc(N3C(=O)C(O)=C(C(=O)c4ccco4)C3c3ccc(C)o3)sc2c1 (stereo unspecified)	56.8	126% (active)
c1ccc(CCN2CN(CCCN3CCOCC3)c3nc4ccccc4n3C2)cc1	24.6	54.4% (inactive)
O=C(O)CCC(=O)N1CCc2cc(S(=O)(=O)NCCc3ccc(Cl)cc3)ccc21	35.9	79.6% (inactive)
